Calls of active or inactive are those of the source. Rule for the calls: active = hit-call score of the fitted dose curve at least 0.9, where 1 is the maximum; inactive = score below 0.9.
Experiments:
[1] = read-out: Collagen III, COL3A1 (gene 1281); test: BSK_MyoF_CollagenIII: BioMAP Diversity Plus: MyoF Assay for Collagen III Biomarker Activity (AID 2284239); conditions: primary human lung fibroblasts
Method in brief: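 Lung fibroblast culture; 24 h compound exposure; collagen III by ELISA; gain-of-signal fit vs DMSO baseline.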

[2] = read-out: Actin alpha 1 (ACTA1), ACTA1 (gene 58); test: BSK_MyoF_ACTA1: BioMAP Diversity Plus: MyoF Assay for Actin alpha 1 (ACTA1) Biomarker Activity (AID 2284244); conditions: primary human lung fibroblasts
Method in brief: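 ELISA read-out of a-SMA in primary human lung fibroblast cultures, 24 h post-dosing. Activity scored in the positive direction versus DMSO baseline.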

[3] = read-out: Interleukin 2 (IL2), IL2 (gene 3558); test: BSK_BT_xIL2: BioMAP Diversity Plus: BT Assay for Interleukin 2 (IL2) Biomarker Activity (AID 2284245); conditions: primary human B cells with PBMC
Method in brief: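 Readout: supernatant IL-2 via Luminex xMAP after 24 h chemical dosing of a B cell/PBMC primary human co-culture. DMSO serves as negative control and baseline; increases in signal were fitted.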

[4] = read-out: Basic fibroblast growth factor (bFGF), FGF2 (gene 2247); test: BSK_MyoF_bFGF: BioMAP Diversity Plus: MyoF Assay for Basic fibroblast growth factor (bFGF) Biomarker Activity (AID 2284246); conditions: primary human lung fibroblasts
Method in brief: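 Primary human lung fibroblast culture, 24 h compound exposure; ELISA read-out of bFGF. Positive-direction fit vs DMSO baseline. Cytotoxicity: SRB stain (0.1% SRB, 10% TCA fixation, 560 nm) in parallel wells.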

[5] = read-out: Collagen IV, COL4A1 (gene 1282); test: BSK_MyoF_CollagenIV: BioMAP Diversity Plus: MyoF Assay for Collagen IV Biomarker Activity (AID 2284247); conditions: primary human lung fibroblasts
Method in brief: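 ELISA read-out of Collagen IV in lung fibroblast cultures, 24 h post-dosing; gain of signal relative to DMSO vehicle baseline defines activity.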

[6] = read-out: Plasminogen activator inhibitor-1 (PAI1), SERPINE1 (gene 5054); test: BSK_MyoF_PAI1: BioMAP Diversity Plus: MyoF Assay for Plasminogen activator inhibitor-1 (PAI1) Biomarker Activity (AID 2284256); conditions: primary human lung fibroblasts
Method in brief: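 MyoF lung fibroblasts, human primary; compound 24 h; PAI-1 ELISA; positive-direction fit vs DMSO baseline; parallel SRB total-protein staining for cytotoxicity.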

[7] = read-out: Interleukin-8 (IL8), CXCL8 (gene 3576); test: BSK_MyoF_IL8: BioMAP Diversity Plus: MyoF Assay for Interleukin-8 (IL8) Biomarker Activity (AID 2284261); conditions: primary human lung fibroblasts
Method in brief: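 Lung fibroblasts (human primary) → chemical exposure → 24 h → IL-8 measured by ELISA. Signal increase scored versus DMSO control.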

[8] = read-out: Decorin, DCN (gene 1634); test: BSK_MyoF_Decorin: BioMAP Diversity Plus: MyoF Assay for Decorin Biomarker Activity (AID 2284265); conditions: primary human lung fibroblasts
Method in brief: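 ELISA readout of decorin, 24 h post-dosing; primary human lung fibroblast (MyoF) culture; gain-of-signal fit vs DMSO baseline.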

[9] = BSK_MyoF_SRB: Viability Assessment in the BioMAP Diversity Plus: MyoF Assay (AID 2284267); conditions: primary human lung fibroblasts;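 note: total protein by SRB absorbance in parallel cultures as cytotoxicity measure; cells assessed 24 h after compound addition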
Method in brief: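 Lung fibroblast cultures, 24 h post-dose; fix 10% TCA, stain 0.1% SRB, read 560 nm. Signal = total protein as cytotoxicity measure; fitted relative to DMSO negative control.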

[10] = read-out: Matrix Metallopeptidase 1 (MMP1), MMP1 (gene 4312); test: BSK_MyoF_MMP1: BioMAP Diversity Plus: MyoF Assay for Matrix Metallopeptidase 1 (MMP1) Biomarker Activity (AID 2284268); conditions: primary human lung fibroblasts
Method in brief: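 Cells: human lung fibroblasts. Exposure: 24 h chemical dosing. Detection: ELISA for MMP1. Analysis: upward fitting against DMSO negative control.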

[11] = read-out: TIMP metallopeptidase inhibitor 1 (TIMP1), TIMP1 (gene 7076); test: BSK_MyoF_TIMP1: BioMAP Diversity Plus: MyoF Assay for TIMP metallopeptidase inhibitor 1 (TIMP1) Biomarker Activity (AID 2284269); conditions: primary human lung fibroblasts
Method in brief: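 ELISA quantified TIMP-1 levels after 24 h dosing of primary human lung fibroblasts, with DMSO as baseline. Parallel SRB total protein staining (0.1% SRB after TCA fixation, 560 nm) flagged overt cytotoxicity.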

[12] = CCTE_Mundy_HCI_Cortical_NOG_BPCount: CCTE's Neurite Outgrowth Assay in rat cortical cells for Branch Point Count, Mundy Lab (AID 2284237)
Method in brief: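 Measured 50.33 h after dosing, this morphology endpoint uses rat primary cortical cultures labelled for betaIII-tubulin. Branch points are quantified by high-content imaging, with DMSO as negative control and baseline.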

[13] = CCTE_Mundy_HCI_hNP1_Casp3_7: CCTE's Caspase-Glo 3/7 Assay in human neuroprogenitor cells for Apoptosis, Mundy Lab (AID 2284240)
Method in brief: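 Luminescent caspase-3/7 readout, 26.5 h post-dose, in human neural progenitor cells from WA09 embryonic stem cells. Cells grew 40–44 h at 37 °C, 5% CO2 before chemical addition. Activity analysed as signal increase over DMSO baseline.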

Measured: AC50

CC1CCC(C(C)CS)CC1S (configuration not stated)
inactive: [3] | [10]
active: [1] 9.71 µM | [2] 9.28 µM | [4] 7.89 µM | [5] 11.8 µM | [6] 8.22 µM | [7] 11.1 µM | [8] 10.1 µM | [9] 9.53 µM | [11] 11.1 µM

BrC1CCC(Br)C(Br)CCC(Br)C(Br)CCC1Br (configuration not stated)
active: [3] 25.2 µM | [10] 3.29 µM
inactive: [1] | [2] | [4] | [5] | [6] | [7] | [8] | [9] | [11]

O=C(O)c1cn(C2CC2)c2cc(N3CCNCC3)c(F)cc2c1=O
inactive: [1] | [2] | [3] | [4] | [5] | [6] | [7] | [8] | [9] | [10] | [11]

O=C(O)C[C@H](O)C[C@H](O)/C=C/c1c(C2CC2)nc2ccccc2c1-c1ccc(F)cc1
active: [1] 2.16 µM | [2] 1.37 µM | [3] 5 µM | [6] 5 µM | [7] 1.1 µM | [9] 3.1 µM | [10] 0.498 µM
inactive: [4] | [5] | [8] | [11]

CCCCCCCCCC=O
active: [5] 7.8 µM | [6] 0.016 µM
inactive: [1] | [2] | [3] | [4] | [7] | [8] | [9] | [10] | [11]

O=C(O)c1cn(-c2ccc(F)cc2)c2cc(N3CCNCC3)c(F)cc2c1=O
inactive: [1] | [2] | [3] | [4] | [5] | [6] | [7] | [8] | [9] | [10] | [11]

O=C=NC1CCC(CC2CCC(N=C=O)CC2)CC1 (configuration not stated)
inactive: [1] | [2] | [3] | [4] | [5] | [6] | [7] | [8] | [9] | [10] | [11]

Cc1ccc(O)c(C(C)(C)C)c1
active: [1] 30.3 µM | [2] 30.9 µM | [4] 36.1 µM | [6] 31.6 µM | [9] 34.3 µM | [11] 33.7 µM
inactive: [3] | [5] | [7] | [8] | [10]

CC(C)c1ccc(C(C)C)cc1
inactive: [1] | [2] | [3] | [4] | [5] | [6] | [7] | [8] | [9] | [10] | [11]

c1ccc2c(c1)c1cccc3ccc4cccc2c4c31
inactive: [1] | [2] | [3] | [4] | [7] | [8] | [9] | [10] | [11]
active: [5] 0.0413 µM | [6] 0.016 µM

N#Cc1ccc(CC(=NNC(=O)Nc2ccc(OC(F)(F)F)cc2)c2cccc(C(F)(F)F)c2)cc1
inactive: [12] | [1] | [13] | [2] | [3] | [4] | [5] | [6] | [7] | [8] | [9] | [10] | [11]

CC1COc2ccccc2N1C(=O)C(Cl)Cl (configuration not stated)
active: [1] 29.6 µM | [2] 20 µM | [5] 2.33 µM | [6] 5.3 µM | [7] 16.1 µM | [9] 20 µM | [10] 9.41 µM | [11] 4.69 µM
inactive: [3] | [4] | [8]

Cc1ccc2n[nH]nc2c1
inactive: [1] | [2] | [3] | [4] | [5] | [6] | [7] | [8] | [9] | [10] | [11]

CCc1c(C)cc(N)c(CC)c1N
inactive: [1] | [2] | [3] | [4] | [5] | [6] | [7] | [8] | [9] | [10] | [11]

CCCCCCCCC=O
inactive: [1] | [2] | [3] | [4] | [5] | [6] | [7] | [8] | [9] | [10] | [11]

CN(C)C(=N)N=C(N)N
inactive: [12] | [13]

CN(CCOc1ccc(CC2SC(=O)NC2=O)cc1)c1ccccn1 (configuration not stated)
active: [5] 0.111 µM | [6] 0.0541 µM | [10] 20 µM
inactive: [1] | [2] | [3] | [4] | [7] | [8] | [9] | [11]

CC(C)Oc1ccccc1O
inactive: [1] | [2] | [3] | [4] | [5] | [6] | [7] | [8] | [9] | [10] | [11]

CCCCC(CC)COC(=O)/C=C\C(=O)OCC(CC)CCCC (configuration not stated)
active: [3] 20 µM
inactive: [1] | [2] | [4] | [5] | [6] | [7] | [8] | [9] | [10] | [11]

CCCCC(CC)COCCC#N (configuration not stated)
inactive: [1] | [2] | [3] | [4] | [5] | [6] | [7] | [8] | [9] | [10] | [11]

C=C(C)C(=O)O[C@H]1C[C@@H]2CC[C@@]1(C)C2(C)C
active: [1] 31.9 µM | [2] 33.1 µM | [4] 31.3 µM | [5] 25 µM | [6] 29.5 µM | [8] 31.7 µM | [9] 34.8 µM | [11] 32.3 µM
inactive: [3] | [7] | [10]

CC(=O)Nc1ccccc1O
inactive: [2] | [3] | [4] | [5] | [6] | [7] | [8] | [9] | [10] | [11]
active: [1] 0.016 µM

CC(=O)O[C@]1(C(C)=O)CC[C@H]2[C@@H]3C[C@H](C)C4=CC(=O)CC[C@]4(C)[C@H]3CC[C@@]21C
inactive: [1] | [2] | [3] | [4] | [5] | [6] | [7] | [8] | [9] | [10] | [11]

Cc1ccc(Nc2ccc(O)c3c2C(=O)c2ccccc2C3=O)cc1
inactive: [1] | [2] | [3] | [4] | [5] | [6] | [7] | [8] | [9] | [10] | [11]

— PubChem BioAssay (EPA / NIEHS)
